Reference: PubChem BioAssay (NCI)
This is part of a sample that, as a whole, favours compounds with a hit. Of some 83,000 tested, about 20% had one in any assay.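 Note: values are percent growth. 100 is the growth of untreated cells, values between 100 and 0 indicate rising inhibition; between -100 and 0 indicates cell death.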 Activity calls are given as the source filed them. Rule for the calls: active = growth percent below 10; inactive = the rest.

System: MOLT-4 leukemia
Assay: NCI-60 one-dose screen, 48 h (100 = growth as untreated, 0 = no growth, -100 = all killed)
Conditions: 10 µM

Structure (SMILES)	growth
Cc1ccc(F)cc1N/C=c1\s/c(=C(\C#N)C(=O)Nc2ccccc2)n(-c2ccccc2)c1=O	90.3% (inactive)
COc1ccc([C@H]2C(C(=O)c3ccc(Cl)cc3)C3(N[C@@H]2c2ccccc2)C(=O)Nc2ccc(Cl)cc23)cc1 (some centres not stated)	12.1% (inactive)
O=C1Nc2cc(-c3ccc(NC(=O)c4cccc([N+](=O)[O-])c4)cc3)ccc2/C1=C/c1ccc[nH]1	73.8% (inactive)
CCCn1c(=O)c2[nH]c(-c3ccc(OCc4nc5ccc(F)cc5[nH]4)cc3)nc2n(CCC)c1=O	24.7% (inactive)
O=C(CSc1nnc(-c2c[nH]c3ccccc23)n1-c1ccccc1)Nc1ccc(C(=O)/C=C/c2ccc(Br)cc2)cc1	57.1% (inactive)
O/N=C(\CSc1nnc(-c2c[nH]c3ccccc23)n1-c1ccccc1)c1ccc(Cl)cc1	-7.37% (active)
O=S(=O)(Nc1ncccn1)c1ccc(-n2c(-c3ccccc3)nc(-c3ccccc3)c2-c2ccccc2)cc1	92.1% (inactive)
COc1cccc(/C=C2\N=C(C)N(CCc3ccc(S(N)(=O)=O)cc3)C2=O)c1	97.8% (inactive)
CN(C)c1ccc(/C=C/C(=O)c2ccc(NC(=O)CN3C(=O)NC(C)(c4ccccc4)C3=O)cc2)cc1 (configuration not stated)	36.6% (inactive)
COc1ccc(-c2ccc(/C=N/NC(=O)c3[nH]c4ccc(Br)cc4c3-c3ccccc3)s2)cc1	87.6% (inactive)
O=C1N/C(=N\c2nccs2)S/C1=C\c1cccs1	17% (inactive)
O=C(CNc1nc(-c2ccccc2)cs1)Nc1ccccc1	-3.86% (active)
COc1cc2c3c(n(CCCNC(C)C)c(=O)c2cc1OC)-c1nc2c(cc1C3=O)OCO2	-1.94% (active)
Cc1cccc(-c2nc(Nc3ccccc3C(=O)O)c3ccccc3n2)c1	34.3% (inactive)
N#Cc1ccc(-c2nn(-c3ccc(C(=O)O)cc3)cc2CNc2ccc(Cl)cc2)cc1	68.8% (inactive)
COc1ccc2nc(Cl)c(-c3cc(-c4ccccc4)nc(=S)[nH]3)cc2c1	23.8% (inactive)
Nc1nc(Nc2ccc(Cl)cc2)n(Cc2cccc(Br)c2)n1	8.42% (active)
O=C(CN1CCN(c2ncnc3c2cnn3-c2ccccc2)CC1)Nc1nncs1	3.73% (active)
O=c1c2ccccc2nc(COc2ccccc2)n1/N=C/c1ccc(N2CCOCC2)cc1	117% (inactive)
Cn1c(O)c(N=Nc2nc(-c3cc4ccccc4oc3=O)cs2)c2cc(Br)ccc21	104% (inactive)
O=c1nc(-c2ccccc2)cc(-c2cc3ccccc3nc2Cl)[nH]1	-18.7% (active)
C/C(=N\NC(N)=S)c1ccc(Nc2nc(SC(C)C)nc(-c3ccccc3)c2C#N)cc1	77.5% (inactive)
COc1ccc(/C=C/C(=O)c2ccc(N3CCN(C)CC3)cc2)c(C(F)(F)F)c1	10.8% (inactive)
Nc1n[nH]c2cccc(C#Cc3cccc(NC(=O)Nc4cc(C(F)(F)F)cc(C(F)(F)F)c4)c3)c12	-1.46% (active)
O=C(Nc1ccc(Cl)c([N+](=O)[O-])c1)Nc1ccc(Cl)c([N+](=O)[O-])c1	21.7% (inactive)
O=C(Nc1nc2ccc([N+](=O)[O-])cc2s1)Nc1cc(Cl)ccc1I	-44.6% (active)
O=C1CCC(N2Cc3cc(NC(=O)COc4ccccc4)ccc3C2=O)C(=O)N1 (configuration not stated)	11.5% (inactive)
CN1CCc2c(sc3ncnc(N/N=C/c4cn(-c5ccccc5)nc4-c4ccc(Cl)cc4)c23)C1	18.2% (inactive)
C=CC(=O)Nc1ccc(C(=O)/C=C/c2ccc(N(C)CCF)cc2)c(O)c1	-3.17% (active)

System: SR leukemia
Assay: as above
Conditions: 10 µM

Structure (SMILES)	growth
Cc1ccc(F)cc1N/C=c1\s/c(=C(\C#N)C(=O)Nc2ccccc2)n(-c2ccccc2)c1=O	75.4% (inactive)
CCCn1c(=O)c2[nH]c(-c3ccc(OCc4nc5ccc(F)cc5[nH]4)cc3)nc2n(CCC)c1=O	11.8% (inactive)
O=C(CSc1nnc(-c2c[nH]c3ccccc23)n1-c1ccccc1)Nc1ccc(C(=O)/C=C/c2ccc(Br)cc2)cc1	72.3% (inactive)
COc1ccc2[nH]cc(/C=N/Nc3ccc(Br)cn3)c2c1	3.07% (active)
O/N=C(\CSc1nnc(-c2c[nH]c3ccccc23)n1-c1ccccc1)c1ccc(Cl)cc1	12.8% (inactive)
O=S(=O)(Nc1ncccn1)c1ccc(-n2c(-c3ccccc3)nc(-c3ccccc3)c2-c2ccccc2)cc1	81.8% (inactive)
COc1cccc(/C=C2\N=C(C)N(CCc3ccc(S(N)(=O)=O)cc3)C2=O)c1	82.1% (inactive)
CN(C)c1ccc(/C=C/C(=O)c2ccc(NC(=O)CN3C(=O)NC(C)(c4ccccc4)C3=O)cc2)cc1 (configuration not stated)	42.7% (inactive)
O=C1N/C(=N\c2nccs2)S/C1=C\c1cccs1	16.4% (inactive)
O=C(CNc1nc(-c2ccccc2)cs1)Nc1ccccc1	4.25% (active)
COc1cc2c3c(n(CCCNC(C)C)c(=O)c2cc1OC)-c1nc2c(cc1C3=O)OCO2	2.57% (active)
Cc1cccc(-c2nc(Nc3ccccc3C(=O)O)c3ccccc3n2)c1	23% (inactive)
Oc1ccc(/C=C2\CCCc3cc4ccc(O)cc4[o+]c32)c(O)c1	15.3% (inactive)
N#Cc1ccc(-c2nn(-c3ccc(C(=O)O)cc3)cc2CNc2ccc(Cl)cc2)cc1	82.8% (inactive)
Nc1nc(Nc2ccc(Cl)cc2)n(Cc2cccc(Br)c2)n1	10.4% (inactive)
O=C(CN1CCN(c2ncnc3c2cnn3-c2ccccc2)CC1)Nc1nncs1	-28.9% (active)
O=c1c2ccccc2nc(COc2ccccc2)n1/N=C/c1ccc(N2CCOCC2)cc1	95.1% (inactive)
Cn1c(O)c(N=Nc2nc(-c3cc4ccccc4oc3=O)cs2)c2cc(Br)ccc21	71.7% (inactive)
C/C(=N\NC(N)=S)c1ccc(Nc2nc(SC(C)C)nc(-c3ccccc3)c2C#N)cc1	79.9% (inactive)
COc1ccc(/C=C/C(=O)c2ccc(N3CCN(C)CC3)cc2)c(C(F)(F)F)c1	7.12% (active)
O=C(Nc1ccc(Cl)c([N+](=O)[O-])c1)Nc1ccc(Cl)c([N+](=O)[O-])c1	12.4% (inactive)
O=C1CCC(N2Cc3cc(NC(=O)COc4ccccc4)ccc3C2=O)C(=O)N1 (configuration not stated)	73.1% (inactive)
CN1CCc2c(sc3ncnc(N/N=C/c4cn(-c5ccccc5)nc4-c4ccc(Cl)cc4)c23)C1	8.8% (active)
